Laboratory results from PubChem BioAssay AID504832 (National Center for Advancing Translational Sciences (NCATS), 2011).
Out of some 310,000 compounds screened, about 18,000 (5.8%) were called active. Roughly 22% stayed inconclusive and do not appear here. Shown is part of a subset that was picked to be rich in actives. Unmarked numbers belong to inactive results. Calls come from the whole dose curve; as a rule, active = well fitted inhibition curve with a large enough effect; inconclusive = small, poorly fitted or top-dose-only effect, or another doubt; inactive = no such curve, though single readings can be large or run the other way.

Assay: Primary qHTS for delayed death inhibitors of the malarial parasite plastid, 48 hour incubation
Settings: P. falciparum luciferase growth in erythrocytes; series mostly up to 28.7 µM; activity change, negative = inhibition: at the top concentration
In short: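 A one-generation exposure of luciferase-tagged malaria parasites in RPMI 1640/Albumax erythrocyte culture, 37 C and 5% CO2. Inhibition is inferred from decreased luminescence after adding detection reagent.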
% is set by controls: 0 for no effect and ±100 for the full control effect; potency is the fitted concentration of half-maximal effect.

Structure (SMILES)	activity change, negative = inhibition	Potency
COc1ccc(Cl)cc1-n1c(C)cc(C(=O)OCC(=O)N2CC(=O)Nc3ccccc32)c1C		5.22 µM (active)
c1ccc2sc(SNC3CCCCC3)nc2c1	0.0777%	
CCOc1ccc(C(=O)NCC(=O)N2CCN(c3ccc(C(F)(F)F)cn3)CC2)cc1	-12.7%	
COc1cccc(NC(=O)CN(C)C(=O)CSC(=S)N2CCCC2)c1	6.54%	
CCCCCCCNC(=O)C1(CC2CC(c3cccc(Br)c3)=NO2)CCN(C(=O)c2cc(OCC)c(OCC)c(OCC)c2)CC1 (centres undefined)		0.657 µM (active)
Cc1ccc(-c2nn(-c3ccccc3)cc2CN(Cc2ccccc2)C(=O)CCC(=O)O)o1	-24.1%	
CC(C)S(=O)(=O)c1csc(NC(=O)Nc2ccc(Cl)cc2)c1Cl		5.22 µM (active)
Cn1c(SCc2ccc(F)cc2)nnc1-c1ccncc1	-20.5%	
COc1ccc(OC)c(NC(=O)Cc2cccs2)c1	-3.98%	
CCC(C)N(C(=O)Cn1nc(C)c([N+](=O)[O-])c1C)C1CCS(=O)(=O)C1 (centres undefined)	5.42%	
CCOC(=O)c1csc(NC(=O)Nc2cccc(OC)c2)n1	77.8%	
COC(=O)CSc1nc2ccccc2c(=O)n1Cc1ccccc1	13.8%	
CC1(C)C(C=C(Cl)Cl)C1C(=O)NC(O)C(=O)c1ccccc1 (centres undefined)	9.03%	
COc1ccc(-c2nn(-c3ccccc3)cc2/C=N/Nc2ccccn2)cc1OC		4.65 µM (active)
Oc1c(C=Nc2cccc3nsnc23)ccc2ccccc12	5.5%	
CCOC(=O)c1[nH]ncc1CN1CCCC(C(=O)c2ccc(OC)cc2C)C1 (centres undefined)	21.3%	
Cn1cnnc1SCc1nnc(-c2ccccc2Br)o1	50.9%	
Cc1ccc(CCNC(=O)c2ccc3nc4ccccc4c(=O)n3c2)cc1	7.18%	
Cc1cccc(OCCC(=O)OCc2csc(CC(=O)Nc3ccccc3C)n2)c1	-15.4%	
CCn1c2ccccc2c2cc(NC(=O)COC(=O)c3cc(S(=O)(=O)N4CCCCC4)ccc3Cl)ccc21	32.1%	
NS(=O)(=O)c1cccnc1Nc1cccc(Cl)c1	33.3%	
Cc1ccc(CN(CC(=O)NCC2CCCO2)S(=O)(=O)c2ccc(C)cc2)cc1 (centres undefined)	6.34%	
COc1cc(OC)cc(C(=O)Nc2nnc(SCC(=O)NCC3CCCO3)s2)c1 (centres undefined)	4.43%	
CC(C)CCn1c(=O)c2c(nc3n2CCCN3Cc2ccccc2)n(C)c1=O		9.28 µM (active)
COc1ccccc1N(CC(=O)NC1CCCC1)C(=O)C1(C)CC(=O)N=C2C=CC(C)=CN21 (centres undefined)	5.48%	
CCC(C(=O)NCc1cccnc1)n1nc(C)c2sc3ccccc3c2c1=O (centres undefined)	9.32%	

Structure (SMILES)	activity change, negative = inhibition	Potency
O=C(/C=C/Nc1ccccc1OC(F)(F)F)C(F)(F)F	64%	
CCn1nc(C)c(CNC(=O)C2CCC(=O)N(Cc3cccc(F)c3)C2)c1C (centres undefined)	30.1%	
COC(=O)C1=C(C)N(C)C(C)=C(C(=O)OC)C1c1cccc(Br)c1		8.28 µM (active)
CCOc1cccc(-c2nnc(SCC(=O)NC3CC3)n2C)c1	-5.31%	
Cc1nnc(SCC(=O)NCCOc2ccc(Cl)cc2)n1-c1ccccc1	-17.2%	
CCN1CCN(c2nc(Nc3cccc(F)c3)nc(N)c2[N+](=O)[O-])CC1		13.1 µM (active)
Cc1cc(/C=C2/SC(=O)N(CC(=O)N3CCCC3)C2=O)c(C)n1C	5.8%	
CC(CC(=O)N1CCN(S(=O)(=O)c2ccccc2)CC1)n1cncn1 (centres undefined)	21.2%	
O=[N+]([O-])c1ccc(NC(=S)N2CCN(c3ccccn3)CC2)cc1	7.82%	
CN1C(=O)/C(=C/c2ccc(C(=O)NC3CCCC3)cc2)Oc2ccccc21	-20.2%	
COc1ccc(C2C(C(C)=O)=C(O)C(=O)N2Cc2cccnc2)cc1 (centres undefined)	9.53%	
C=CCNc1nc(N)c([N+](=O)[O-])c(NC2CCCCC2)n1		14.7 µM (active)
CN(Cc1ccccc1)C(=O)C(=O)c1cn(CC(=O)N2CCCC2)c2ccccc12	-2.31%	
Cc1nc(NNC(=O)c2ccccc2)cc(-c2ccccc2)n1	22.6%	
O=C(NC(Cc1ccc(O)cc1)C(=O)O)/C(=C/c1ccccc1)NC(=O)c1ccccc1 (centres undefined)	78.7%	
CCOCCOC(=O)C1=C(C)NC(=O)NC1c1ccc2c(c1)OCO2 (centres undefined)	10%	
CCN(CC)S(=O)(=O)c1ccc2[nH]c(=O)cc(C(=O)N(C)C3CCS(=O)(=O)C3)c2c1 (centres undefined)	-20.4%	
COCCCNC(=O)Cc1ccc(-n2c(C)nc3cccnc32)cc1	5.36%	
CCN1C(=O)[C@@H]2[C@@H](c3ccc(-c4ccccc4)cc3)N3CCCC[C@@]3(C(=O)OC)[C@@H]2C1=O		9.28 µM (active)
CC(=O)c1c(C)oc2ccc(NS(=O)(=O)c3ccccc3)cc12	-5.13%	
COc1ccc(N2CCN(C(=O)c3ccccc3NC(=O)C3=C(C)OCCS3)CC2)cc1	-28.6%	
Cc1cccc(OCC(=O)Nc2ccc(C(=O)O)cc2NC(=O)COc2cccc(C)c2)c1	24%	
COc1ccccc1C(=O)Nc1ccnn1C1CCN(C(=O)C(C)(C)C)CC1	-1.89%	
Cc1cc(Cl)ccc1C(=O)C1CCCN(C(=O)c2nonc2C)C1 (centres undefined)	-4.57%	
Cc1cc2cc(CNC(=O)c3ccc(S(=O)(=O)N4CCOCC4)cc3)ccc2[nH]1		13.1 µM (active)
Cc1ccc(NC(=O)C2CCCN(S(=O)(=O)c3c(C)noc3C)C2)c(C)c1 (centres undefined)	-11.5%	

Structure (SMILES)	activity change, negative = inhibition	Potency
O=C(CNC(=O)c1cccs1)N/N=C/c1cccc(Br)c1	5.15%	
C=CCNC(=O)COc1coc(CN2CCN(Cc3ccccc3)CC2)cc1=O	10.4%	
Cc1nn(-c2ccccc2)c2c1C(c1ccc(F)cc1)C(C#N)=C(N)O2 (centres undefined)	-21.9%	
Cc1ccc2nc(-c3ccncc3)cc(C(=O)Nc3ccncc3)c2c1		13.1 µM (active)
CCSc1nnc(SCC(=O)NNC(=O)c2ccccc2F)s1	17.2%	
Oc1cccc(/C=N/Nc2ccc(Cl)nn2)c1O		0.415 µM (active)
CCn1cc(C(=O)NCCCN2CCCCCC2)c(=O)c2cc(S(=O)(=O)N3CCc4ccccc4C3)ccc21		5.22 µM (active)
COC(=O)c1ccc(N2CCOCC2)c(NC(=O)c2ccc3c(c2)OCCO3)c1	-2.73%	
Cc1occc1C(=O)NC1CCCN(Cc2ccc(CC(C)C)cc2)C1 (centres undefined)	-22.7%	
COc1cccc(N2CCN(c3ccc4nnc(CCC(=O)N5CCN(C)CC5)n4n3)CC2)c1	-14%	
COc1ccccc1-n1ccnc(SCC(=O)NC2CCCCC2)c1=O	-14.1%	
NS(=O)(=O)c1ccc(CCNc2nc(C(F)(F)F)nc3ccccc23)cc1	-26.2%	
CCN(CC)c1ccc2cc(C(N)=O)/c(=N\NC(=O)c3ccncc3)oc2c1	-16%	
Cc1ccc(N(CC(=O)Nc2cc(C)cc(C)c2)S(=O)(=O)c2cccc3nonc23)cc1	-5.21%	
COc1ccc(-c2nn(-c3ccccc3)cc2C(=O)Nc2nccs2)cc1OC		13.1 µM (active)
O=C(CN1C(=O)COc2ccccc21)NCCN1CCc2ccccc2C1	-9.1%	
O=C(COC(=O)c1ccccc1F)Nc1cc(S(=O)(=O)N2CCOCC2)ccc1N1CCCC1	-14.6%	
S=C(Nc1ccc(Cl)cc1Cl)N1CCCC1	54.8%	
COc1ccc(C(=O)NC(C)CCc2ccccc2)c(OC)c1 (centres undefined)	-23.8% [at 0.00184 µM]	
COc1cc(NS(=O)(=O)c2ccc(NC(=S)NC(=O)c3ccc(Br)cc3)cc2)ncn1	12.6%	
O=C(COC(=O)C1CC2CCCC(C1)C2=O)NC(=O)c1ccccc1 (centres undefined)	33.2%	
COc1ccc(CCN(Cc2cc3cccc(C)c3[nH]c2=O)C(=O)N2CCCC2)cc1OC		8.28 µM (active)
Nc1nc(SCC(=O)Nc2ccc(Cl)cc2C(F)(F)F)n[nH]1	10.1%	
CCCc1cc(-c2n[nH]c(=S)n2CC)c2ccccc2n1		1.31 µM (active)
O=C(CCCN1C(=O)/C(=C\c2ccccc2)SC1=S)Nc1ccccc1O	-7.43%	
COc1cc(NC(=O)c2ccc(-c3csc(C)n3)cc2)c(OC)cc1Cl	0%	

Structure (SMILES)	activity change, negative = inhibition	Potency
COc1ccc(CN2CCNC(=O)C2CC(=O)NCc2cn[nH]c2-c2ccccc2)c(F)c1 (centres undefined)	-21.3%	
Cc1cccc(C)c1NC(=O)CSc1nc2c([nH]1)c(=O)n(C)c(=O)n2C	-6.97%	
CC1CCN(C(=O)c2ccc3c(=O)n4c(nc3c2)CCCCC4)CC1	31.7%	
COc1ccc(CNC(=O)c2ccc3oc(C(C)C)nc3c2)cc1	74.2%	
CCN(CC)S(=O)(=O)c1ccc2[nH]cc(C(=O)NCCc3ccccc3)c(=O)c2c1		13.1 µM (active)
COCCCNC(=S)N(CCN(C)C)Cc1cc2cc3c(cc2[nH]c1=O)OCCO3	-21.6%	
CCC(NC(=O)c1cc(COc2ccc(F)c(F)c2)on1)c1ccncc1 (centres undefined)	-12.4%	
CC(=O)C(C)n1cnc2scc(-c3ccc(C)cc3)c2c1=O (centres undefined)	-5.93%	
O=c1onc(-c2cccs2)n1Cc1ccccc1	-11.5%	
COc1ccc(Cl)cc1NS(=O)(=O)c1cccc(C(=O)NCC2CCCO2)c1 (centres undefined)	-8.74%	
CN1C(=O)c2ccc(C(=O)Nc3ccc(Br)cn3)cc2C1=O	0.546%	
CNC(=O)c1ccc(NC(=O)c2cccc(C(F)(F)F)c2)cc1	-18.5%	
N#CCCN(C(=O)COC(=O)C1CCN(c2ccc(C(F)(F)F)cn2)CC1)c1ccc(F)cc1	-1.84%	
COc1ccc(O)c(C(=O)c2cnc3onc(C(C)C)c3c2)c1		2.62 µM (active)
CC(=O)c1ccc(NC(=O)CCNS(=O)(=O)c2cc(Br)cnc2N)cc1	5.08%	
CC1CCCCC12NC(=O)N(CC(=O)Nc1ccc(S(=O)(=O)Nc3ncccn3)cc1)C2=O (centres undefined)	6.18%	
Cc1ccsc1C(=O)N[C@@H](C)c1nnc2ccccn12	-4.35%	
Cc1cc(C)nc(N/N=C/c2ccc([N+](=O)[O-])o2)n1	-1.43% [at 0.00184 µM]	
CCCCCOc1ccc(/C=C/C(=O)NCCc2nc3ccccc3[nH]2)cc1OC		10.4 µM (active)
Cc1ccc(S(=O)(=O)N2CCN(C(=O)CSc3cc(C)ccc3C)CC2)c(C)c1	-1.45%	
O=C(CSc1nc2ccccc2[nH]1)N/N=C/C=C\c1ccccc1[N+](=O)[O-]	7.14%	
COc1ccc(OC)c(C(=O)c2ccc(Cl)cc2)c1	97.3%	
COc1ccc(Cl)cc1NC(=O)C(C)N1CCc2ccccc21 (centres undefined)		6.57 µM (active)
O=C(c1[nH]ncc1-c1ccc(Cl)cc1)C1CO1 (centres undefined)		7.38 µM (active)
O=C1COc2ccc(S(=O)(=O)NCCc3ccc(Cl)cc3)cc2N1	-15.4%	
COC(=O)Cc1ccc(OCC(=O)NC2CCCC2)cc1	-4.97%	
